PubChem BioAssay AID1159580 (chemical genetic matrix, 2015)
Where “and” joins values, the source holds several entries; their conditions need not be identical. Equal values may be shown once. Screen size: about 5,500 compounds; about 2,000 (36%) were called active. Roughly 18% stayed inconclusive and do not appear here. Rule as the data show it: active = normalized growth mostly below about 0.91 (no sharp cut-off); inconclusive = no clear call, values can overlap the other calls; inactive = mostly above about 0.92. This is one part of the list.

Assay: chemical genetic growth profiling, strain panel (AID 1159580);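 also: tested at 20 µM; growth read once vehicle control cultures reached saturation at 30 °C; 1 = growth at the plate median or of vehicle wells; lower values mean less growth of the strain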
Details: S. cerevisiae deletion strains, growth OD
[1] = locus YAL013W, strain DEP1, hits give low values
[2] = locus YBR229C, strain ROT2, hits give low values
[3] = locus YCL061C, strain MRC1, hits give low values
[4] = locus YDL101C, strain DUN1, hits give low values
[5] = locus YDR150W, strain NUM1, hits give low values
[6] = locus YEL061C, strain CIN8, hits give low values
[7] = locus YGR078C, strain PAC10, hits give low values
[8] = locus YHR030C, strain SLT2, hits give low values
[9] = locus YHR087W, strain rtc3, hits give low values
[10] = locus YJR043C, strain POL32, hits give low values
[11] = locus YJR075W, strain HOC1, hits give low values
[12] = locus YLR039C, strain RIC1, hits give low values
[13] = locus YLR058C, strain SHM2 (second series), hits give low values
[14] = locus YLR085C, strain ARP6, hits give low values
[15] = locus YLR262C, strain YPT6, hits give low values
[16] = locus YML094W, strain GIM5, hits give low values
[17] = locus YMR219W, strain ESC1, hits give low values
[18] = locus YMR263W, strain SAP30, hits give low values
[19] = locus YNL153C, strain GIM3, hits give low values
[20] = locus YNL298W, strain CLA4 (second series), hits give low values
[21] = locus YNL322C, strain KRE1, hits give low values
[22] = locus YNR030W, strain Alg12, hits give low values
[23] = locus YPL055C, strain LGE1, hits give low values
[24] = locus YPL241C, strain CIN2, hits give low values
[25] = locus YPR135W, strain CTF4, hits give low values

Measured: normalized growth

OC1(C(F)(F)F)CC(c2ccccc2)=NN1 (centres undefined)
active: [15] 0.809
inactive: [1] 0.974 | [2] 0.968 | [3] 0.978 | [4] 0.987 | locus YDL134C, strain PPH21, hits give low values 0.984 | [5] 0.949 | [6] 1 | [7] 0.972 | [8] 1.08 | [9] 0.967 | locus YJL187C, strain SWE1, hits give low values 1 | [10] 0.991 | [11] 0.915 | [12] 0.843 | [13] 0.961 | [14] 1.03 | [16] 1 | [17] 0.976 | [18] 0.976 | [19] 0.981 | [20] 0.989 | [21] 0.953 | [22] 1 | [23] 0.981 | [24] 1.02 | [25] 0.92

OC1(C(F)(F)F)CC(c2ccc3ccccc3c2)=NN1 (centres undefined)
active: [1] 0.205 | locus YAR019C, strain CDC15, hits give low values 0.155 | locus YBL105C, strain PKC1, hits give low values 0.336 | locus YBR135W, strain CKS1, hits give low values 0.263 | locus YBR136W, strain MEC1, hits give low values 0.339 | locus YBR160W, strain CDC28, hits give low values 0.367 | [2] 0.223 | [3] 0.19 | locus YDL017W, strain CDC7, hits give low values 0.373 | locus YDL028C, strain MPS1, hits give low values 0.402 | [4] 0.215 and 0.164 | locus YDL108W, strain KIN28, hits give low values 0.392 | locus YDL132W, strain cdc53, hits give low values 0.234 | locus YDL214C, strain PRR2, hits give low values 0.224 | locus YDR052C, strain DBF4, hits give low values 0.302 | locus YDR054C, strain cdc34, hits give low values 0.233 | [5] 0.397 | locus YDR226W, strain ADK1, hits give low values 0.278 | locus YDR477W, strain SNF1, hits give low values 0.146 | [6] 0.146 | locus YER123W, strain YCK3, hits give low values 0.181 | locus YER133W, strain GLC7, hits give low values 0.135 | locus YFL009W, strain cdc4, hits give low values 0.17 | locus YFL029C, strain CAK1, hits give low values 0.16 | locus YFR003C, strain YPI1, hits give low values 0.405 | locus YFR019W, strain FAB1, hits give low values 0.376 | locus YFR028C, strain CDC14, hits give low values 0.226 | locus YGR040W, strain KSS1, hits give low values 0.135 | locus YGR052W, strain FMP48, hits give low values 0.15 | [7] 0.213 | locus YGR092W, strain DBF2, hits give low values 0.198 | [8] 0.0763 and 0.104 | locus YHR079C, strain IRE1, hits give low values 0.125 | locus YHR082C, strain KSP1, hits give low values 0.141 | [9] 0.442 | locus YHR205W, strain SCH9, hits give low values 0.138 | locus YIL147C, strain SLN1, hits give low values 0.322 | locus YJL095W, strain BCK1, hits give low values 0.115 | locus YJL128C, strain PBS2, hits give low values 0.386 | locus YJL157C, strain FAR1, hits give low values 0.301 | locus YJR016C, strain ILV3, hits give low values 0.162 | [10] 0.245 | locus YJR066W, strain TOR1 (second series), hits give low values 0.192 | locus YJR066W, strain TOR1, hits give low values 0.125 | [11] 0.298 | locus YKL048C, strain ELM1, hits give low values 0.285 | locus YKL067W, strain YNK1, hits give low values 0.279 | locus YKL101W, strain HSL1, hits give low values 0.251 | locus YKL190W, strain CNB1, hits give low values 0.0734 | locus YKL193C, strain SDS22, hits give low values 0.161 | locus YKL203C, strain TOR2, hits give low values 0.13 | [12] 0.13 | [13] 0.274 | [14] 0.0695 | locus YLR113W, strain HOG1, hits give low values 0.15 | locus YLR133W, strain CKI1, hits give low values 0.27 | [15] 0.12 | locus YLR403W, strain SFP1, hits give low values 0.0326 | locus YML070W, strain DAK1, hits give low values 0.211 | [16] 0.192 | locus YMR001C, strain CDC5, hits give low values 0.151 | locus YMR205C, strain PFK2 (second series), hits give low values 0.218 | [17] 0.258 | [18] 0.298 | locus YMR277W, strain FCP1, hits give low values 0.172 | locus YMR307W, strain GAS1, hits give low values 0.13 | locus YNL006W, strain LST8, hits give low values 0.2 | locus YNL020C, strain ARK1, hits give low values 0.257 | [19] 0.239 | locus YNL161W, strain CBK1, hits give low values 0.211 | locus YNL183C, strain NPR1, hits give low values 0.115 | locus YNL207W, strain RIO2, hits give low values 0.195 | locus YNL222W, strain SSU72, hits give low values 0.225 | [20] 0.0831 | locus YNL307C, strain MCK1 (second series), hits give low values 0.228 | [21] 0.571 | [22] 0.108 | locus YOL006C, strain TOP1, hits give low values 0.1 | locus YOL078W, strain AVO1, hits give low values 0.186 | locus YOL136C, strain PFK27, hits give low values 0.211 | locus YOR061W, strain CKA2, hits give low values 0.43 | locus YOR119C, strain RIO1, hits give low values 0.129 | locus YOR231W, strain MKK1, hits give low values 0.132 | locus YOR329C, strain SCD5, hits give low values 0.203 | locus YPL031C, strain PHO85, hits give low values 0.126 | [23] 0.157 | locus YPL153C, strain RAD53, hits give low values 0.115 | locus YPL204W, strain HRR25, hits give low values 0.13 | locus YPL209C, strain IPL1, hits give low values 0.232 | [24] 0.108 | locus YPL256C, strain CLN2, hits give low values 0.147 | locus YPR025C, strain CCL1, hits give low values 0.248 | locus YPR106W, strain ISR1, hits give low values 0.586 | locus YPR111W, strain DBF20, hits give low values 0.715 | [25] 0.163 | strain NNK1, hits give low values 0.492 | strain TSCII, hits give low values 0.18
